A short description of test [1]: binders of probe aFSTL3 on microarray, primary screen, stem cell growth factor project, biochemical, small-molecule microarray, fluorescence 635/667 (AID 1064).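 Further: measures binding of the biotinylated anti-FSTL3 antibody to printed compounds.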 Conditions: higher = more signal.
Test [2] in a line: binders from COS7 lysate, DM2A8 probe, primary screen, torsin A project, cell lysate, small-molecule microarray, fluorescence 635/667 (AID 1065). The note with it: higher = more signal, COS7 lysate expressing mutant human TOR1A.
Test [3] is described as follows: binders of probe aFGF2 on microarray, primary screen, stem cell growth factor project, biochemical, small-molecule microarray, fluorescence 635/667 (AID 1067).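 Further: measures binding of biotinylated aFGF2 protein to printed compounds on slides; z-score merges feature fluorescence and signal-to-noise across triplicate slides.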 Conditions: higher = more signal.
Test [4] in a line: binders of probe aFGF10 on microarray, primary screen, stem cell growth factor project, biochemical, small-molecule microarray, fluorescence 635/667 (AID 1071).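 Further: score merges 667 nm spot intensity and signal to noise from triplicate slides.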 The note with it: higher = more signal.
Test [5] deals with Neurogenic locus notch homolog protein 2 (Homo sapiens) (UniProt Q04721). Nature of the test: Notch2 binders on small-molecule microarrays, primary screen, biochemical, small-molecule microarray, 635 nm fluorescence, stem cell growth factors (AID 1073). Conditions: Notch2 binding, higher = more signal.
Test [6] deals with Pro-neuregulin-1, membrane-bound isoform (Homo sapiens) (UniProt Q02297). Briefly: NRG1 binders on small-molecule microarrays, primary screen, psychiatric disease protein project, biochemical, small-molecule microarray, fluorescence 635/667 (AID 1075).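 Further: score combines 667 nm spot fluorescence with signal to noise.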 Conditions: NRG1 binding, 635 nm fluorescence, higher = more signal.
Test [7] has as its system Neuregulin-1 EGF-like domain. Briefly: binders of neuregulin-1 EGF-like domain, primary screen, biochemical, small-molecule microarray, 635 nm fluorescence (AID 1081).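 Further: binding of the protein to compounds printed on small-molecule microarray slides.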 The note with it: small-molecule microarray binding, higher = more signal.
Test [8] is described as follows: FRG1 promoter luciferase signal modulators, primary screen, FRG1 inhibition for FSHD, cell-based, C2C12 myotubes, firefly/Renilla luciferase, luminescence (AID 1084). The note with it: higher = more signal, called active from +8 up or from −8 down.
Test [9] is described as follows: binders of probe aFST on microarray, primary screen, stem cell growth factor project, biochemical, small-molecule microarray, fluorescence 635/667 (AID 1086).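 Further: score merges 667 nm fluorescence with signal-to-noise of each printed compound spot.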 Conditions: higher = more signal.
Test [10] is described as follows: binders of probe aHhip on microarray, primary screen, stem cell growth factor project, biochemical, small-molecule microarray, fluorescence 635/667 (AID 1087).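 Further: score merges spot fluorescence at 667nm with spot signal to noise ratio.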 The note with it: higher = more signal.
In test [11] the test system is PRMT1 (protein arginine N-methyltransferase 1). Nature of the test: PRMT1 binders on small-molecule microarrays, primary screen, biochemical, small-molecule microarray, 635 nm fluorescence (AID 1088).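 Further: binding of Prmt1 protein to compounds spotted on small-molecule microarray slides.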 Conditions: small-molecule microarray binding, higher = more signal.
A short description of test [12]: yeast growth modulation, basal conditions, primary screen, YJM789 clinical isolate, OD600, 24 h (AID 1089).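 Further: growth of clinical yeast isolate S. cerevisiae YJM 789 seeded 1000 cells per well; test concentration not given here.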 The note with it: S. cerevisiae YJM789 growth, higher = more signal, called active from +8 up or from −8 down.
The nature of test [13]: fission yeast growth modulation, primary screen, strain 972, OD600, 24 h, no modulator (AID 1090).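 Further: basal condition with compound alone and no growth modifier present; test concentration not given here.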 Conditions: S. pombe 972 growth, higher = more signal, called active from +8 up or from −8 down.
Test [14] in a line: S. cerevisiae growth modulation with rapamycin, primary screen, strain BY4716, OD600, 96 h (AID 1091). Further: test concentration not given here. The note with it: higher = more signal, called active from +8 up or from −8 down.
For test [15], the target named is Torsin-1A-interacting protein 2 (Homo sapiens) (UniProt Q8NFQ8). Nature of the test: LULL1 binders on small-molecule microarray, primary screen, cell lysate, human LULL1 lysate, 635/667 nm fluorescence (AID 1092).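 Further: probe is lysate of COS7 cells overexpressing human LULL1; score merges per-feature 667 nm fluorescence with signal-to-noise.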 Conditions: hLULL1 lysate binding, 635 nm fluorescence, higher = more signal.
Test [16] in a line: E. coli growth modulation, two-sided OD650, primary screen, E. coli filamentation project, strain DRC41, 24 h (AID 1093).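 Further: MC1000 strain lacking acrAB efflux and sulA so SOS filamentation is blocked; test concentration not given here.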 Conditions: OD650, 24 h, higher = more signal, called active from +8 up or from −8 down.
A short description of test [17]: small-molecule microarray binders of probe aLefty2, primary screen, biochemical, biotinylated probe, 635/667 nm fluorescence (AID 1094).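 Further: score merges spot fluorescence near 667 nm with spot signal-to-noise ratio.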 Conditions: higher = more signal.
Test [18] has as its system Noggin (protein binding on small-molecule microarray). Nature of the test: Noggin binders on small-molecule microarray, primary screen, biochemical, 635/667 nm fluorescence (AID 1095).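 Further: score merges 667 nm feature fluorescence with signal to noise over triplicate slides.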 The note with it: 635 nm fluorescence, higher = more signal.
Test [19] addresses Neurogenic locus notch homolog protein 3 (Homo sapiens) (UniProt Q9UM47). Briefly: NOTCH3 binders on small-molecule microarray, primary screen, biochemical, 635/667 nm fluorescence (AID 1096). The note with it: NOTCH3 binding, 635 nm fluorescence, higher = more signal.
The nature of test [20]: small-molecule microarray binders of probe aEGFR, primary screen, biochemical, biotinylated probe, 635/667 nm fluorescence (AID 1097).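 Further: probe is a biotinylated anti-EGFR antibody binding compounds printed on slides; score combines fluorescence near 667 nm and signal to noise of each spot.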 Conditions: higher = more signal.

The source made the active and inactive calls.

Sequence of Torsin-1A-interacting protein 2 (Homo sapiens) (Q8NFQ8 whole entry, looked up): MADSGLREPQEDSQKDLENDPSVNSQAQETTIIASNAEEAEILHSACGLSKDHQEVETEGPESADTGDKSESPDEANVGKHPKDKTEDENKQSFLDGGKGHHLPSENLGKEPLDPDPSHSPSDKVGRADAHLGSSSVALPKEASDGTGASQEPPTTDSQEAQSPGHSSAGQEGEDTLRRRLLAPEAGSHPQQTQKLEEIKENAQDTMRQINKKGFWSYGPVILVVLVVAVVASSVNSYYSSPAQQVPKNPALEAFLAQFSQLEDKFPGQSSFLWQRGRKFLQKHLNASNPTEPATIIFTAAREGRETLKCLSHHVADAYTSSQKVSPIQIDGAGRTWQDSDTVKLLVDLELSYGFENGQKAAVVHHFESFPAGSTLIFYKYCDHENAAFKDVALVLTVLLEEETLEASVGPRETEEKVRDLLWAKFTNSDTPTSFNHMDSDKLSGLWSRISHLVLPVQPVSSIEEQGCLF
Sequence of Neurogenic locus notch homolog protein 3 (Homo sapiens) (Q9UM47 whole entry, looked up): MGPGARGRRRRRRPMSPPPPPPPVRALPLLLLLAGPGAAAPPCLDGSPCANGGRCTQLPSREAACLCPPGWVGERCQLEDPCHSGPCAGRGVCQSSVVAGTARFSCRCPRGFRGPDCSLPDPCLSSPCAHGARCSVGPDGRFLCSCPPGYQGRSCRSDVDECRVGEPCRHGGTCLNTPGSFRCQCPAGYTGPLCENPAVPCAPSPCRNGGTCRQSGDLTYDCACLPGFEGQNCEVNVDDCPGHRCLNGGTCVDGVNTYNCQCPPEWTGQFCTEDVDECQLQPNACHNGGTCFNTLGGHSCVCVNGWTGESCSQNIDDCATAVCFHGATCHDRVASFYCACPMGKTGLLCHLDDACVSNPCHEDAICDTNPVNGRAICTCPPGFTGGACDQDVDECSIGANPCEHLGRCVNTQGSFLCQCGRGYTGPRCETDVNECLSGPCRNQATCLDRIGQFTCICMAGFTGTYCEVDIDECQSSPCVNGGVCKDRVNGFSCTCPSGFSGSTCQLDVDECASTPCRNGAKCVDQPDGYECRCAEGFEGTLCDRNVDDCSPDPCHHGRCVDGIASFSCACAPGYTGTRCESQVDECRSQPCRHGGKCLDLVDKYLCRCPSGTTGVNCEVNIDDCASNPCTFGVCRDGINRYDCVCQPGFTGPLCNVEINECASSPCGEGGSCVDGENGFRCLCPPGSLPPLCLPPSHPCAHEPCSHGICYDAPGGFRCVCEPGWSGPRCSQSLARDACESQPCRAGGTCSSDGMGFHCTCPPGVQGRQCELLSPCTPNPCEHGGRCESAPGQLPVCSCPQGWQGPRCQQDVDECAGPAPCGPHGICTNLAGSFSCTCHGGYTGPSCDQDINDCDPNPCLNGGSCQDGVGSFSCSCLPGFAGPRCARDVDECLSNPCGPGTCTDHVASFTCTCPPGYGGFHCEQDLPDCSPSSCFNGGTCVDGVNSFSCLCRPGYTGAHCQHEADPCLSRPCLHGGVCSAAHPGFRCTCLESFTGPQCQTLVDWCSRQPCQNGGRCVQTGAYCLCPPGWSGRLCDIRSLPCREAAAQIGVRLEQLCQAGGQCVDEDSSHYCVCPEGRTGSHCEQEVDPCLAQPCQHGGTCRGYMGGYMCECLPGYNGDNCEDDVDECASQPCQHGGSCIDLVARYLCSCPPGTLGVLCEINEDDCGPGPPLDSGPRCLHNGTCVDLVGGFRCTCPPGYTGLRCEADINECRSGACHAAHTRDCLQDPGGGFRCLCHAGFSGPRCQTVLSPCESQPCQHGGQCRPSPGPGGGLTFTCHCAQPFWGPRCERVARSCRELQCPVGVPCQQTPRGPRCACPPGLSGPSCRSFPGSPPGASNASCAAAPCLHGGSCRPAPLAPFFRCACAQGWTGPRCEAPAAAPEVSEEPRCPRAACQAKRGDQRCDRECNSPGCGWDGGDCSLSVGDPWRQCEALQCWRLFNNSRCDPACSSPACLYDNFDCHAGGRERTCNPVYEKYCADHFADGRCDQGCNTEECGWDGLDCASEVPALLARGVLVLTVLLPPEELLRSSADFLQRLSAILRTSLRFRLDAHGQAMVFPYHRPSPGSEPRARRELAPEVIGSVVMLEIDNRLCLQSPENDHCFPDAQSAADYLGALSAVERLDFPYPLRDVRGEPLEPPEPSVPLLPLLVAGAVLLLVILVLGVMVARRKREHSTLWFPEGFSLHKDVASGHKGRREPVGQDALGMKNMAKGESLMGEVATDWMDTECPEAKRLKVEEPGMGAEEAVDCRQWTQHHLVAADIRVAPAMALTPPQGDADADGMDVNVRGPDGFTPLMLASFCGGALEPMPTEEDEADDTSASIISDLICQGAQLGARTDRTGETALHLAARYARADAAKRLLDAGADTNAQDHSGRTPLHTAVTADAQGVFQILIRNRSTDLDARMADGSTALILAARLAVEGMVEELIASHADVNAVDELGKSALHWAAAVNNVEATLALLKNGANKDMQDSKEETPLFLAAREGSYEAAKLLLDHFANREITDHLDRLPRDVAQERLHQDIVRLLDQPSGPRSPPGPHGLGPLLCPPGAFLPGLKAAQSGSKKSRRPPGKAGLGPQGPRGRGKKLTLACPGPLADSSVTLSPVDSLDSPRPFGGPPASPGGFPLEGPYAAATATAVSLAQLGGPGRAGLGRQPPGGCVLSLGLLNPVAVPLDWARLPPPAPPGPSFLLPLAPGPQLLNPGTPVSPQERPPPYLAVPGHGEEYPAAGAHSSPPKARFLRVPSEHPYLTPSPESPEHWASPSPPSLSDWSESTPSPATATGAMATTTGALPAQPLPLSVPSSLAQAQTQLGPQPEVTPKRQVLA
Sequence of Pro-neuregulin-1, membrane-bound isoform (Homo sapiens) (Q02297 whole entry, looked up, the tested form may be a part, canonical isoform): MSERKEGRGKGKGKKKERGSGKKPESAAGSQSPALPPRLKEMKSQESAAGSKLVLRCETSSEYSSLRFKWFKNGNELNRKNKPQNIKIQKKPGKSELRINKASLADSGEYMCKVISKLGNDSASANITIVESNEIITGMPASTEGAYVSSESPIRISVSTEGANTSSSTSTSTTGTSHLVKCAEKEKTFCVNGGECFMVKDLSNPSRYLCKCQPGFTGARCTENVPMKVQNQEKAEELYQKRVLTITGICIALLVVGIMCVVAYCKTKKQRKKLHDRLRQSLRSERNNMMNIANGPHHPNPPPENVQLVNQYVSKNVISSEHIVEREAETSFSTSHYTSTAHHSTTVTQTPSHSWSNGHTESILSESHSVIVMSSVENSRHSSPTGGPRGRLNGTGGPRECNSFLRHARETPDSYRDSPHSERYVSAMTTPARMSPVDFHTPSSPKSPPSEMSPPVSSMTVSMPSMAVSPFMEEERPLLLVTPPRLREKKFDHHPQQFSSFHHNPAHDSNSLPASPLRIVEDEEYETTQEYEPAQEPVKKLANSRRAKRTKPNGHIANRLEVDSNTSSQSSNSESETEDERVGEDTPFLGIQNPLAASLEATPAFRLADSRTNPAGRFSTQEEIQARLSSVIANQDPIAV

As for `CCS[C@H]1[C@@H](C(=O)O)[C@H](c2ccc(C)cc2)N(S(=O)(=O)c2ccc(C)cc2)[C@@H]1CC`, the composite z-score in test [1] is -0.21; in test [2], -0.0564; in [3], 0.0288; in test [4] it was 1.1; in test [5], 1.36; in [6] it was 1.84. In addition, the composite z-score in test [7] stood at 1.36; in test [9], 1.56; in test [10], 0.201; in test [11], 0.811; in test [15] it was 3.26; in [17], 0.105. For the same compound, the composite z-score is -0.0193 in test [18], 1.11 in test [19] and -0.0563 in test [20]. Moreover, the z-score is -3.15 (inactive) in [8]; -0.406 (inactive) in test [12]; 0.588 (inactive) in test [13]; -0.0003 (inactive) in [14]; 0.401 (inactive) in [16].
`CCCC[C@@H]1C[C@H]1[C@@H](NC(=O)c1cccs1)c1ccc(-c2ccccc2)cc1`: the composite z-score was 0.108 in test [1]; 0.0945 in test [2]; 0.189 in [3]; 0.486 in test [4]; 0.146 in test [5]; -0.0051 in test [6]. Besides, the composite z-score in test [7] was 0.411; in test [9], 0.151; in test [10], 0.2; in test [11] it was 0.464; in [15], 1.09; in [17], -0.121. Besides, the composite z-score in [18] was 0.692; in test [19], 0.428; in test [20], -0.0688. Further, the z-score in [8] was -0.621 (inactive); in test [12] it was 0.227 (inactive); in test [13], -3.7 (inactive); in [14], -1.24 (inactive); in test [16], -0.692 (inactive).
Turning to `CCOC(=O)C[C@H]1[C@H](OC(=O)c2ccc(-c3ccccc3)cc2)[C@@H](NC(=O)Cc2ccc(OC)cc2)c2cc(OCCCO)ccc2N1C(=O)c1ccccc1`, the composite z-score was -0.0117 in test [1]; -0.354 in test [2]; -0.0316 in test [3]; 0.23 in [4]; 0.255 in test [5]; 0.176 in test [6]. Moreover, the composite z-score in test [7] was 0.3; in test [9], 0.376; in test [10], -0.0391; in test [11], -0.15; in test [15], 0.905; in test [17] it was 0.044. Moreover, the composite z-score in test [18] is 0.763; in [19], 0.238; in [20] it was -0.122. In addition, the z-score is -0.831 (inactive) in test [8]; 0.359 (inactive) in test [12]; 0.822 (inactive) in [13]; 0.72 (inactive) in test [14]; -0.69 (inactive) in test [16].
Turning to `CC1(C)C2C=C(C(O)C3C=CC4C(=O)NC(=O)C4N3Nc3ccc(Cl)cc3Cl)C[C@@H]1C2` (stereo not given in full), the composite z-score in [1] was 1.16; in test [2], 0.877; in [3], 0.0474; in test [4], 0.519; in test [5] it was 1.59; in test [6], 1.5. For the same compound, the composite z-score in test [7] was 0.867; in test [9] it was 1.29; in test [10], -0.104; in [11] it was 0.804; in test [15], 1.33; in test [17], 0.374. Besides, the composite z-score in [18] was 0.178; in test [19] it was 0.996; in test [20] it was 0.279. Besides, the z-score in test [8] is -0.505 (inactive); in [12] it was -7.63 (inactive); in [13] it was -6.77 (inactive); in test [14], 0.722 (inactive); in [16], -2.98 (inactive).
Take `O=C(NCCO)C1=C[C@H](Oc2ccccc2I)[C@@H](O)[C@H](N(Cc2ccco2)C(=O)Cc2ccccc2)C1`: the composite z-score is 0.0391 in test [1]; 0.208 in [2]; -0.112 in test [3]; 0.236 in test [4]; 0.299 in test [5]; -0.352 in test [6]. In addition, the composite z-score was -0.473 in test [7]; -0.0165 in [9]; 0.12 in [10]; -0.0355 in [11]; -0.298 in test [15]; -0.0279 in test [17]. The composite z-score in test [18] is 0.535; in test [19] it was 0.271; in test [20], -0.0767. Also, the z-score is 0.157 (inactive) in [8]; 0.528 (inactive) in [12]; 0.0689 (inactive) in [13]; 0.279 (inactive) in [14]; -0.546 (inactive) in [16].
